Experiment [1] deals with Thyrotropin receptor (Homo sapiens) (UniProt P16473). Put plainly: qHTS assay to identify small molecule agonists of the thyroid stimulating hormone receptor (TSHR) signaling pathway (AID 1224843; calls by dose curve; also: nearly all actives have a fitted effect of over 45% in size; also: potency is read from the fitted curve at half-maximal effect). The essentials: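 A cell-based cAMP HTRF format was run in TSHR-transfected HEK293 cells, 800 per well. Treatment: 30 min, room temperature. Detection: 1 h with labelled cAMP and anti-cAMP cryptate. Concentration-response over 15 points, three replicates.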
Thyrotropin receptor (Homo sapiens), sequence (P16473 whole entry, looked up): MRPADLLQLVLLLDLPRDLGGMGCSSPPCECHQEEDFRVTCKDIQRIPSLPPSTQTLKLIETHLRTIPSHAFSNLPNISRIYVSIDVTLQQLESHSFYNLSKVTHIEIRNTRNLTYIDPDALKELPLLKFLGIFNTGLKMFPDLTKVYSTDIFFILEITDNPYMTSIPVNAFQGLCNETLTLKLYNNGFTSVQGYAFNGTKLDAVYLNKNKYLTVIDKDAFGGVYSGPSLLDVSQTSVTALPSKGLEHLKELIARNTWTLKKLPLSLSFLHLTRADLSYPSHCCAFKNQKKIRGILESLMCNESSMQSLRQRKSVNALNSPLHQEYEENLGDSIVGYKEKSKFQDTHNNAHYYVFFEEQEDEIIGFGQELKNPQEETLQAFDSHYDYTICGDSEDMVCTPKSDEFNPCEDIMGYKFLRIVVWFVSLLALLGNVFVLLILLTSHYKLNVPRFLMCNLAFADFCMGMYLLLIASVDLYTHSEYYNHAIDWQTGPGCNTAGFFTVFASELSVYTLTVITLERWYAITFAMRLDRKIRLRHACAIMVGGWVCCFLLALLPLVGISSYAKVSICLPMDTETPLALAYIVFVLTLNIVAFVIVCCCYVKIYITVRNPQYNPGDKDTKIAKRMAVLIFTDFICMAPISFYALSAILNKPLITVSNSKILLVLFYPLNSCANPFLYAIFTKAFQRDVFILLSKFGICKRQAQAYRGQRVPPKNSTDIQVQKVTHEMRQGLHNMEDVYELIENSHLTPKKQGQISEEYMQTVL
On the technique in general: Quantitative high-throughput screening tests each substance at several concentrations.

Experiment [2] in a line: qHTS assay to identify small molecule agonists of the hypoxia (HIF-1) signaling pathway - cell viability counter screen (AID 1224844; calls by dose curve; also: nearly all actives have a fitted effect of over 50% in size). The essentials:
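In this counter screen, HRE-bla ME-180 cell viability after 17 hrs of compound exposure at 37C was read by CellTiter-Glo luminescence, multiplexed with the beta-lactamase reporter measurement.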

A short description of experiment [3]: qHTS assay to identify small molecule agonists of H2AX (AID 1224845; active = well fitted activation curve with a large enough effect in the signal ratio in the repeat runs, not every such curve was filed as active; the % refers to the signal ratio). The essentials:
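Phospho-H2AX Ser139 measured by HTRF (ex 320 nm; em 665 and 620 nm) after 24 hr antibody incubation. Compounds, 15 concentrations, 0.76% DMSO, were applied to CHO-K1 cells for 3hr at 37C before lysis.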

Experiment [4] is described as follows: qHTS assay to identify small molecule agonists of the hypoxia (HIF-1) signaling pathway (AID 1224846; active = well fitted activation curve with a large enough effect in the signal ratio in the repeat runs, not every such curve was filed as active; the % refers to the signal ratio). The method, boiled down:
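ME-180 HRE-bla reporter cells; compounds in DMSO, 17 h at 37C; read-out beta-lactamase via CCF4-AM FRET.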

Experiment [5] can be described thus: qHTS assay to identify small molecule antagonists of the estrogen related receptor (ERR) signaling pathway from Tox21 library (AID 1224848). Also: nearly all actives have a fitted effect of over 50% in size. The method, boiled down: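 ERR cell line, 2,000 cells/well. 6 h settle, then compound (DMSO) added; 18 h at 37 C; ONE-Glo luminescence after 30 min RT.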
Experiment [6] in a line: qHTS assay to identify small molecule agonists of the estrogen related receptor (ERR) signaling pathway from Tox21 library (AID 1224849; calls by dose curve; also: nearly all actives have a fitted effect of over 15% in size). As to conditions: ERR reporter cell line, ONE-Glo luciferase, 18 h; at 92.4 µM (top of the series). The essentials:
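Luciferase activity in ERR pathway reporter cells served as the agonist readout; exposure lasted 18 h at 37 C, with ONE-Glo detection after 30 min at room temperature.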

Experiment [7] is described as follows: qHTS RealTime-Glo MT Cell Viability Assay in HepG2 cells - 24 hour (AID 1224867). Also: nearly all actives have a fitted effect of over 50% in size. The essentials:
(§1)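 Luminescence read-out: viable HepG2 cells reduce a prosubstrate to a NanoLuc substrate, giving a signal proportional to live cell number. Reads taken at 0, 8, 16, 24, 32 and 40 h of compound exposure at 37 C.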

Experiment [8] is described as follows: qHTS RealTime-Glo MT Cell Viability Assay in HEK293 cells - 32 hour (AID 1224868). Also: nearly all actives have a fitted effect of over 50% in size. Also: potency is read from the fitted curve at half-maximal effect. The method, boiled down: (§2)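 Nonlytic real-time viability readout: viable cells convert prosubstrate to NanoLuc substrate, giving luminescence proportional to live cell number. HEK293, 600 cells/well, compound added after 5 h, continuous culture at 37 C.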
The nature of experiment [9]: A CellTox Green Cytotoxicity Assay to monitor cytotoxicity in HEK293 cells - 0 hour (AID 1224869). Also: nearly all actives have a fitted effect of over 50% in size. The essentials: (§3)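 Real-time, in one plate: 600 HEK293 cells/well with dead-cell DNA dye, pinned compound after 5 h, 37 C incubation over 40 h; viable cells give no appreciable fluorescence.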
Experiment [10] is described as follows: qHTS RealTime-Glo MT Cell Viability Assay in HepG2 cells - 40 hour (AID 1224870). Also: nearly all actives have a fitted effect of over 50% in size. Also: potency is read from the fitted curve at half-maximal effect. The essentials: (§4)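 Real-time viability: cells seeded at 600 per well together with NanoLuc and cell-permeant prosubstrate, compounds added after 5 h incubation. Luminescence tracked at 0, 8, 16, 24, 32 and 40 h of exposure.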
Experiment [11] can be described thus: A CellTox Green Cytotoxicity Assay to monitor cytotoxicity in HEK293 cells - 40 hour (AID 1224871). Also: nearly all actives have a fitted effect of over 45% in size. Also: potency is read from the fitted curve at half-maximal effect. The method, boiled down: as §3
The nature of experiment [12]: qHTS RealTime-Glo MT Cell Viability Assay in HEK293 cells - 16 hour (AID 1224872). Also: nearly all actives have a fitted effect of over 50% in size. Also: potency is read from the fitted curve at half-maximal effect. The essentials:
as §2

The nature of experiment [13]: qHTS RealTime-Glo MT Cell Viability Assay in HepG2 cells - 8 hour (AID 1224873). Also: nearly all actives have a fitted effect of over 55% in size. The method, boiled down:
as §4

A short description of experiment [14]: A CellTox Green Cytotoxicity Assay to monitor cytotoxicity in HEK293 cells - 24 hour (AID 1224875). Also: nearly all actives have a fitted effect of over 45% in size. The essentials:
as §3

Experiment [15] in a line: A CellTox Green Cytotoxicity Assay to monitor cytotoxicity in HepG2 cells - 16 hour (AID 1224876). Also: nearly all actives have a fitted effect of over 45% in size. The method, boiled down: (§5)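 Cytotoxicity was tracked as dead-cell DNA fluorescence in HepG2 cells treated with test compounds at 37 C; each time-point value comes from one kinetic series spanning 0, 8, 16, 24, 32 and 40 h.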
The nature of experiment [16]: qHTS RealTime-Glo MT Cell Viability Assay in HepG2 cells - 32 hour (AID 1224877). Also: nearly all actives have a fitted effect of over 55% in size. Also: potency is read from the fitted curve at half-maximal effect. The essentials:
as §1

Experiment [17] can be described thus: A CellTox Green Cytotoxicity Assay to monitor cytotoxicity in HepG2 cells - 24 hour (AID 1224878). Also: nearly all actives have a fitted effect of over 45% in size. Also: potency is read from the fitted curve at half-maximal effect. The essentials: as §5
Experiment [18] is described as follows: A CellTox Green Cytotoxicity Assay to monitor cytotoxicity in HepG2 cells - 40 hour (AID 1224879). Also: nearly all actives have a fitted effect of over 40% in size. Also: potency is read from the fitted curve at half-maximal effect. The essentials:
as §5

Experiment [19] is described as follows: qHTS assay to identify small molecule agonists of H2AX - cell viability counter screen (AID 1224847; calls by dose curve; also: top concentration of the series differs between compounds; nearly all actives have a fitted effect of over 30% in size). The method, boiled down:
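Quantitative HTS viability measurement: CHO-K1 wild-type cells in serum (10% FBS) medium, short 3 hr drug exposure at 37C with 0.76% DMSO, CellTiter-Glo luminescent detection.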

A short description of experiment [20]: qHTS RealTime-Glo MT Cell Viability Assay in HEK293 cells - 40 hour (AID 1224874). Also: nearly all actives have a fitted effect of over 50% in size. Also: potency is read from the fitted curve at half-maximal effect. The conditions noted are these: RealTime-Glo luminescence; max response: stronger effect = lower value. The method, boiled down:
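Kinetic, non-lysing viability readout. Seed HEK293 (600/well) with reagent, incubate 5 h at 37 C/5% CO2, pin 23 nL compound in DMSO, incubate at 37 C, read luminescence at 0, 8, 16, 24, 32, 40 h.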

Several values for one entry are separate records, joined by “and”; a condition that tells them apart may be missing. Equal entries are not always repeated. Records with an inconclusive call do not appear. Some structures have more than one record in an assay (separate samples or runs), and their calls can disagree. Activity calls are given as the source filed them. Unless noted, calls follow the shape of the dose curve; as a rule, active = well fitted curve in the direction sought with a large enough effect in the repeat runs; inconclusive = weak or mixed curves; inactive = no such curve, though single readings can be large; an effect the other way counts as inactive or inconclusive.

The source of these data is PubChem BioAssay (Tox21).
% is scaled to controls: 0 for no effect and ±100 for the full control effect.

Regarding `CCCCN(CC)c1c([N+](=O)[O-])cc(C(F)(F)F)cc1[N+](=O)[O-]`, the Potency in [1] is 8.77 µM (active) and 12.2 µM (active). The Potency entry in experiment [2], in [3], in experiment [5], in experiment [7], in experiment [8] and in experiment [9] was “inactive” throughout. The Potency entry in experiment [10], in experiment [11], in experiment [12], in experiment [13], in experiment [14] and in [15] was “inactive” each time. For the same compound, the Potency result in experiment [16], in [17] and in experiment [18] was “inactive” in each case. Further, the compound was called inactive in experiment [4]. Besides, the activity change, positive = activation in experiment [6] was -0.494% (inactive) and 5.99% (inactive).
Regarding `Nc1ccc(-c2ccc(N)c(N)c2)cc1N`, the Potency result in experiment [1], in experiment [2], in experiment [19], in experiment [7], in [8] and in experiment [9] was “inactive” throughout. In addition, the Potency result in [10], in experiment [11], in experiment [12], in experiment [13], in experiment [14] and in [15] was “inactive” in each case. The Potency result in experiment [16], in experiment [17] and in experiment [18] was “inactive” each time. Moreover, in experiment [4], the compound was called inactive. For the same compound, the max response in experiment [20] is 10% (inactive).
Regarding `CC(C)NC(C)C`, the Potency entry in experiment [1], in [2], in experiment [3], in experiment [19], in [7] and in experiment [8] was “inactive” in each case. Moreover, the Potency entry in experiment [9], in [10], in [12], in experiment [13], in [14] and in experiment [15] was “inactive” each time. The Potency entry in experiment [16], in experiment [17] and in experiment [18] was “inactive” in each case. The outcome in [4] was inactive. Moreover, the max response in experiment [20] is 17.8% (inactive) and 3.33% (inactive).
`Oc1ccc(-c2ccccc2)cc1`: the Potency entry in experiment [1], in [2], in experiment [3], in experiment [5], in experiment [7] and in experiment [9] was “inactive” each time. For the same compound, the Potency result in experiment [10], in experiment [13], in experiment [14], in experiment [15] and in experiment [16] was “inactive” in each case. In addition, in [4], the compound was called inactive. Also, the activity change, positive = activation in experiment [6] was 1.81% (inactive). Further, the Potency is 19.2 µM (active) in [11]; “inactive and 49 µM (active)” in experiment [17]; “inactive and 49 µM (active)” in [18].
As for `O=C(CCl)c1ccccc1`, the Potency is 69.6 µM (active) in experiment [1]; “inactive and 49 µM (active)” in experiment [8]; “inactive and 54.9 µM (active)” in experiment [11]; “inactive and 49 µM (active)” in [12]; 43.6 µM (active) in [20]. The Potency entry in [2], in experiment [3], in experiment [7], in experiment [9], in [10] and in experiment [13] was “inactive” in each case. For the same compound, the Potency entry in [14], in experiment [15], in experiment [16], in experiment [17] and in experiment [18] was “inactive” in each case. In experiment [4], the compound was classed as inactive. Further, the max response in experiment [20] was -7.31% (inactive).
As for `CCCCCc1cc(O)cc(O)c1`, the Potency result in experiment [1], in [2], in experiment [3], in experiment [9], in experiment [14] and in experiment [15] was “inactive” in each case. Further, in experiment [4], the compound was called inactive. Further, the Potency in experiment [8] is 24.5 µM (active); in [10] it was “inactive and 49 µM (active)”; in experiment [12] it was 24.5 µM (active); in experiment [20] it was 24.5 µM (active); in [16], “inactive and 49 µM (active)”.
For `N#CCCCl`, the Potency result in [1], in experiment [2], in experiment [3], in experiment [19], in [7] and in [8] was “inactive” throughout. Also, the Potency entry in experiment [9], in experiment [10], in experiment [11], in experiment [12], in experiment [13] and in experiment [14] was “inactive” in each case. The Potency result in experiment [15], in experiment [16], in experiment [17] and in experiment [18] was “inactive” in each case. The compound was classed as inactive in experiment [4].
